Assay results reported in PMC7862700, “An all-to-all approach to the identification of sequence-specific readers for epigenetic DNA modifications on cytosine”.

Tests used:
Assay in all cases: DAPPL (digital affinity profiling via proximity ligation, sequencing); 10 mM Tris-HCl pH 7.5, 50 mM NaCl, 1 mM DTT, 4% glycerol, room temperature, 30 min; GST-TFs on glutathione beads, 16-mer random dsDNA library, 0.1% formaldehyde crosslink after washing; high values mean tight binding
Details in all cases: protein: recombinant; tags: N-terminal GST; dsDNA, one strand shown
ERF = target: T1, ERF (Homo sapiens, UniProt P50548 1-548)
T1 sequence: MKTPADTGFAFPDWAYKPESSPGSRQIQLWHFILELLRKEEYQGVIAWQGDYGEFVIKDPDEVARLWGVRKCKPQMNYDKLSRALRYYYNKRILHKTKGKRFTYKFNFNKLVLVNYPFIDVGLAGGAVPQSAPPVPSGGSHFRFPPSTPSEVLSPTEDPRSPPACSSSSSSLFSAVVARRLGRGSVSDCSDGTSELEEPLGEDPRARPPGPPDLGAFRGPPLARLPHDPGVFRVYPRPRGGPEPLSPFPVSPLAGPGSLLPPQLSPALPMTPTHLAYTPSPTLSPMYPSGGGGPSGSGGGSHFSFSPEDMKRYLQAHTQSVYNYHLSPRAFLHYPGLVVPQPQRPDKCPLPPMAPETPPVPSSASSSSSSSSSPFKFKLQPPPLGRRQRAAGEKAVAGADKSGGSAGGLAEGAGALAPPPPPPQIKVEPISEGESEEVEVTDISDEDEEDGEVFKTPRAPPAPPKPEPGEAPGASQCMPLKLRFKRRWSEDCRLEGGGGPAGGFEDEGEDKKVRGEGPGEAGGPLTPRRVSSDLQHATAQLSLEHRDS
Summary of the method: (§1)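 Binding signal is given per hexamer as its read frequency for a factor divided by its frequency in the tag-only sample. GST-fused human transcription factors were expressed in yeast, captured on glutathione beads, barcoded with DNA and pooled with that sample, then incubated with 200 nmole of a 16-mer random double-stranded DNA library in Tris/NaCl/DTT/glycerol buffer for 30 min at room temperature. The pools were then washed, crosslinked, proximity-ligated, amplified by PCR and sequenced on an Illumina NextSeq500.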

ETV3L = target: T2, ETV3L (Homo sapiens, UniProt Q6ZN32 1-361)
T2 sequence: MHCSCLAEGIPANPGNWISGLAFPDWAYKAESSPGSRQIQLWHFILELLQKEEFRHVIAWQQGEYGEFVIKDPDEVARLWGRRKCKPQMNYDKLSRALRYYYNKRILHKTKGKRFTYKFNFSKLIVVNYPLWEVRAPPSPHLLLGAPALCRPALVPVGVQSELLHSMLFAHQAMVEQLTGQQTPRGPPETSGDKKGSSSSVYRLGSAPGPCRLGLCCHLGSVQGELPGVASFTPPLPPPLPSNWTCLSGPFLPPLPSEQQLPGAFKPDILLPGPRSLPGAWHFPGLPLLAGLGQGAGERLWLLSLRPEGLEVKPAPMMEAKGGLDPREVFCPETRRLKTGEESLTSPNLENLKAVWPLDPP
Summary of the method: as §1

ETS2 = target: T3, ETS2 (Homo sapiens, UniProt P15036 1-469)
T3 sequence: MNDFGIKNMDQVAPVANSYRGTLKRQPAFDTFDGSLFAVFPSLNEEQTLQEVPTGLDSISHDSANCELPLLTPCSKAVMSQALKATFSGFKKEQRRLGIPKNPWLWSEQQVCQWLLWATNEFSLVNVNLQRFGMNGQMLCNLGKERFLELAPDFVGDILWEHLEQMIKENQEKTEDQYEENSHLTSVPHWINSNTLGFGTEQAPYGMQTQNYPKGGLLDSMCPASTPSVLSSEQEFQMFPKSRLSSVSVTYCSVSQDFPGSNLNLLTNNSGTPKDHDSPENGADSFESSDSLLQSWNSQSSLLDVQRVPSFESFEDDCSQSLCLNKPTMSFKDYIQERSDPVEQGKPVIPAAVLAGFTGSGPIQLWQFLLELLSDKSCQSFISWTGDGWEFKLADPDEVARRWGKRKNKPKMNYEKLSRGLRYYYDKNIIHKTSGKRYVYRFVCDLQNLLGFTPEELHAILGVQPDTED
Summary of the method: as §1

SPDEF = target: T4, SPDEF (Homo sapiens, UniProt O95238 1-335)
T4 sequence: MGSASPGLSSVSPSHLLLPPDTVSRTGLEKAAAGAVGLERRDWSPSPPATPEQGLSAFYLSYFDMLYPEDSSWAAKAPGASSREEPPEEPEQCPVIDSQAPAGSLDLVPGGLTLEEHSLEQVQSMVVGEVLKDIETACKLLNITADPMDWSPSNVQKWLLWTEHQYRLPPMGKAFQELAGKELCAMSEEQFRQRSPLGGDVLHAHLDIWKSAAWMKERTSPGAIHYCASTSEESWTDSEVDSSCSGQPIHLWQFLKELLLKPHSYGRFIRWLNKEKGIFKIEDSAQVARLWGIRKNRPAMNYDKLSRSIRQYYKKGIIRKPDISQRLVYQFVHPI
Summary of the method: as §1

ETV7 = target: T5, ETV7 (Homo sapiens, UniProt Q9Y603 1-341)
T5 sequence: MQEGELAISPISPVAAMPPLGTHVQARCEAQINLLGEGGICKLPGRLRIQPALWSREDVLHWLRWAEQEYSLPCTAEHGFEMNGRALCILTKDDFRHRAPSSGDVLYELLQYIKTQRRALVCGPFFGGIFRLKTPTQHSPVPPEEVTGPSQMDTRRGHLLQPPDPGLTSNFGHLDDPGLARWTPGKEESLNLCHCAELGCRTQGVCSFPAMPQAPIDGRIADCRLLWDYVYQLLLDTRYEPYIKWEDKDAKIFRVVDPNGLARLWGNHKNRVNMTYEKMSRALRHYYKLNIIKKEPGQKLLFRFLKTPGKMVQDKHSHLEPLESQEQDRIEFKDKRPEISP
Summary of the method: as §1

ELF5 = target: T6, ELF5 (Homo sapiens, UniProt Q9UKW6-2 1-255)
T6 sequence: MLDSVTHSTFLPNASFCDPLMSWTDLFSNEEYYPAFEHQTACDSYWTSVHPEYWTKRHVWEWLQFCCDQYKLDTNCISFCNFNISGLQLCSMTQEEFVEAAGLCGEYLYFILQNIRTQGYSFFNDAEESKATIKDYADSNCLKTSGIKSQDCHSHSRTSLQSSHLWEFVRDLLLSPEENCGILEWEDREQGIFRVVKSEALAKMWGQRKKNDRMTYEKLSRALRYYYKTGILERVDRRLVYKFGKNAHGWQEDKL
Summary of the method: as §1

ETV3 = target: T7, ETV3 (Homo sapiens, UniProt P41162-2 1-143)
T7 sequence: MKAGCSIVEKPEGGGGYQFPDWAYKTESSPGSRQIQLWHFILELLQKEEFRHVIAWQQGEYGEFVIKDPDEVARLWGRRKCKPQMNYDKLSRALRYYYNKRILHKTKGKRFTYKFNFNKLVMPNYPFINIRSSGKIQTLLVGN
Summary of the method: as §1

ETV6 = ETV6 (Homo sapiens, UniProt P41212 1-452)
Sequence of ETV6 (P41212 whole entry): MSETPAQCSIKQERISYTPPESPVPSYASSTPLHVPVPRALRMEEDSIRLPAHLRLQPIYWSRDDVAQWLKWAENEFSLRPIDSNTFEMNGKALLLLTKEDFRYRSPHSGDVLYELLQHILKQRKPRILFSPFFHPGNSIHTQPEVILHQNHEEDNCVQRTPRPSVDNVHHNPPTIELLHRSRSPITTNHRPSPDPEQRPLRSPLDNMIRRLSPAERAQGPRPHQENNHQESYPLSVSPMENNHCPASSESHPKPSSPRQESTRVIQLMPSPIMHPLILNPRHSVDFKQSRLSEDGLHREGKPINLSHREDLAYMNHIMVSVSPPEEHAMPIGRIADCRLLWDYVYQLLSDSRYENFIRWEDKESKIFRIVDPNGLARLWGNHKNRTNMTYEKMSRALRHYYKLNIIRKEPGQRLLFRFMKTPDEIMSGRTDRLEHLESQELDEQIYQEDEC
Summary of the method: as §1

Sequence	binding signal (ERF)	binding signal (ETV3L)	binding signal (ETS2)	binding signal (SPDEF)	binding signal (ETV7)	binding signal (ELF5)	binding signal (ETV3)	binding signal (ETV6)
AAAAAC	1.22 fold enrichment (6-mer frequency, TF over GST control)	1.25 fold enrichment (6-mer frequency, TF over GST control)	1.29 fold enrichment (6-mer frequency, TF over GST control)	1.23 fold enrichment (6-mer frequency, TF over GST control)	1.29 fold enrichment (6-mer frequency, TF over GST control)	1.3 fold enrichment (6-mer frequency, TF over GST control)	1.2 fold enrichment (6-mer frequency, TF over GST control)	1.26 fold enrichment (6-mer frequency, TF over GST control)
CACCCG	1.25 fold enrichment (6-mer frequency, TF over GST control)	1.32 fold enrichment (6-mer frequency, TF over GST control)	1.19 fold enrichment (6-mer frequency, TF over GST control)	1.28 fold enrichment (6-mer frequency, TF over GST control)	1.15 fold enrichment (6-mer frequency, TF over GST control)	1.19 fold enrichment (6-mer frequency, TF over GST control)	1.25 fold enrichment (6-mer frequency, TF over GST control)	1.11 fold enrichment (6-mer frequency, TF over GST control)
GAATAC	1.11 fold enrichment (6-mer frequency, TF over GST control)	1.01 fold enrichment (6-mer frequency, TF over GST control)	1.02 fold enrichment (6-mer frequency, TF over GST control)	1 fold enrichment (6-mer frequency, TF over GST control)	1.01 fold enrichment (6-mer frequency, TF over GST control)	1.03 fold enrichment (6-mer frequency, TF over GST control)	1.07 fold enrichment (6-mer frequency, TF over GST control)	1.03 fold enrichment (6-mer frequency, TF over GST control)
GGAACA	1.01 fold enrichment (6-mer frequency, TF over GST control)	1.07 fold enrichment (6-mer frequency, TF over GST control)	1.08 fold enrichment (6-mer frequency, TF over GST control)	1.15 fold enrichment (6-mer frequency, TF over GST control)	1.03 fold enrichment (6-mer frequency, TF over GST control)	1.28 fold enrichment (6-mer frequency, TF over GST control)	1.14 fold enrichment (6-mer frequency, TF over GST control)	1.02 fold enrichment (6-mer frequency, TF over GST control)
ACCGGA	2.82 fold enrichment (6-mer frequency, TF over GST control)	2.97 fold enrichment (6-mer frequency, TF over GST control)	3.14 fold enrichment (6-mer frequency, TF over GST control)	4.52 fold enrichment (6-mer frequency, TF over GST control)	2.74 fold enrichment (6-mer frequency, TF over GST control)	3.2 fold enrichment (6-mer frequency, TF over GST control)	3.45 fold enrichment (6-mer frequency, TF over GST control)	3.16 fold enrichment (6-mer frequency, TF over GST control)
ACTGCA	1.13 fold enrichment (6-mer frequency, TF over GST control)	1.17 fold enrichment (6-mer frequency, TF over GST control)	1.12 fold enrichment (6-mer frequency, TF over GST control)	1.13 fold enrichment (6-mer frequency, TF over GST control)	1.07 fold enrichment (6-mer frequency, TF over GST control)	1.01 fold enrichment (6-mer frequency, TF over GST control)	1.17 fold enrichment (6-mer frequency, TF over GST control)	1.2 fold enrichment (6-mer frequency, TF over GST control)
GATATC	1.56 fold enrichment (6-mer frequency, TF over GST control)	1.46 fold enrichment (6-mer frequency, TF over GST control)	1.49 fold enrichment (6-mer frequency, TF over GST control)	1.92 fold enrichment (6-mer frequency, TF over GST control)	1.34 fold enrichment (6-mer frequency, TF over GST control)	1.74 fold enrichment (6-mer frequency, TF over GST control)	1.61 fold enrichment (6-mer frequency, TF over GST control)	1.51 fold enrichment (6-mer frequency, TF over GST control)
TTGGCC	1.08 fold enrichment (6-mer frequency, TF over GST control)	1.09 fold enrichment (6-mer frequency, TF over GST control)	1.01 fold enrichment (6-mer frequency, TF over GST control)	1.06 fold enrichment (6-mer frequency, TF over GST control)	1.12 fold enrichment (6-mer frequency, TF over GST control)	1.02 fold enrichment (6-mer frequency, TF over GST control)	1.05 fold enrichment (6-mer frequency, TF over GST control)	1.05 fold enrichment (6-mer frequency, TF over GST control)
AAAGGT	1.07 fold enrichment (6-mer frequency, TF over GST control)	1.03 fold enrichment (6-mer frequency, TF over GST control)	1.04 fold enrichment (6-mer frequency, TF over GST control)	1.11 fold enrichment (6-mer frequency, TF over GST control)	1.07 fold enrichment (6-mer frequency, TF over GST control)	1.01 fold enrichment (6-mer frequency, TF over GST control)	1.05 fold enrichment (6-mer frequency, TF over GST control)	1.11 fold enrichment (6-mer frequency, TF over GST control)
TTCAGT	1.09 fold enrichment (6-mer frequency, TF over GST control)	1.13 fold enrichment (6-mer frequency, TF over GST control)	1 fold enrichment (6-mer frequency, TF over GST control)	1.07 fold enrichment (6-mer frequency, TF over GST control)	1.04 fold enrichment (6-mer frequency, TF over GST control)	1.05 fold enrichment (6-mer frequency, TF over GST control)		1.06 fold enrichment (6-mer frequency, TF over GST control)
TGTGTT	1.08 fold enrichment (6-mer frequency, TF over GST control)	1.15 fold enrichment (6-mer frequency, TF over GST control)	1.06 fold enrichment (6-mer frequency, TF over GST control)	1.21 fold enrichment (6-mer frequency, TF over GST control)	1.19 fold enrichment (6-mer frequency, TF over GST control)	1.11 fold enrichment (6-mer frequency, TF over GST control)		1.08 fold enrichment (6-mer frequency, TF over GST control)
ATCTCA	1.07 fold enrichment (6-mer frequency, TF over GST control)	1.13 fold enrichment (6-mer frequency, TF over GST control)	1.14 fold enrichment (6-mer frequency, TF over GST control)	1.07 fold enrichment (6-mer frequency, TF over GST control)	1.15 fold enrichment (6-mer frequency, TF over GST control)	1.09 fold enrichment (6-mer frequency, TF over GST control)	1.13 fold enrichment (6-mer frequency, TF over GST control)	1.11 fold enrichment (6-mer frequency, TF over GST control)
GTCTTC	1.29 fold enrichment (6-mer frequency, TF over GST control)	1.23 fold enrichment (6-mer frequency, TF over GST control)	1.4 fold enrichment (6-mer frequency, TF over GST control)	1.27 fold enrichment (6-mer frequency, TF over GST control)	1.14 fold enrichment (6-mer frequency, TF over GST control)	1.72 fold enrichment (6-mer frequency, TF over GST control)	1.4 fold enrichment (6-mer frequency, TF over GST control)	1.32 fold enrichment (6-mer frequency, TF over GST control)
TTATAG	1.24 fold enrichment (6-mer frequency, TF over GST control)	1.28 fold enrichment (6-mer frequency, TF over GST control)	1.33 fold enrichment (6-mer frequency, TF over GST control)	1.19 fold enrichment (6-mer frequency, TF over GST control)	1.24 fold enrichment (6-mer frequency, TF over GST control)	1.15 fold enrichment (6-mer frequency, TF over GST control)		1.16 fold enrichment (6-mer frequency, TF over GST control)
